Changes are numbered by the printed parent chain.
Legend:
Assay in all cases: PBM; 200 nM protein, PBS
Details in all cases: dsDNA, one strand shown
CRX [1] = biological target: CRX (Homo sapiens, UniProt O43186 26-111)
CRX [2] = biological target: CRX (Homo sapiens, UniProt O43186 26-111, E42D)
PITX2 = PITX2 (Homo sapiens, UniProt Q99697 72-157)
CRX [3] = biological target: CRX (Homo sapiens, UniProt O43186 26-111, R41L)
HOXD13 [4] = biological target: HOXD13 (Homo sapiens, UniProt P35453 263-343, T313R)
HOXD13 (Homo sapiens, UniProt P35453 263-343, T313R), sequence (P35453 263-343 T313R): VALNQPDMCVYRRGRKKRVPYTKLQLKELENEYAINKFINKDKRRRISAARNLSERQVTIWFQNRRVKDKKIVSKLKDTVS

HOXD13 [5] = biological target: HOXD13 (Homo sapiens, UniProt P35453 263-343)
HOXD13 (Homo sapiens, UniProt P35453 263-343), sequence (P35453 263-343): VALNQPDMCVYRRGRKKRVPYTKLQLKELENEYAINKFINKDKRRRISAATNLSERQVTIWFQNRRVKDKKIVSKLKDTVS

HOXD13 [6] = biological target: HOXD13 (Homo sapiens, UniProt P35453 263-343, T313A)
HOXD13 (Homo sapiens, UniProt P35453 263-343, T313A), sequence (P35453 263-343 T313A): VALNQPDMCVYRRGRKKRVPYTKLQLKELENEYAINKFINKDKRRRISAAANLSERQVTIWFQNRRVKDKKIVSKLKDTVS

NKX2-6 [7] = biological target: T1, NKX2-6 (Homo sapiens, UniProt A6NCS4 118-204)
T1 sequence: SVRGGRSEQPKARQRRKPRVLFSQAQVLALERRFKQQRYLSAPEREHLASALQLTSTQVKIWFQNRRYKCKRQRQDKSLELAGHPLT

VAX1 [8] = biological target: VAX1 (Homo sapiens, UniProt Q5SQQ9 86-172)
VAX1 (Homo sapiens, UniProt Q5SQQ9 86-172), sequence (Q5SQQ9 86-172): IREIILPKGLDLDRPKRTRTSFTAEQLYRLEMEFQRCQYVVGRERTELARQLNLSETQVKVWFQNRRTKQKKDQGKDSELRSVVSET

NKX2-6 [9] = biological target: T2, NKX2-6 (Homo sapiens, UniProt A6NCS4 118-204, F151L)
T2 sequence: T1 sequence with F34L

VAX1 [10] = biological target: VAX1 (Homo sapiens, UniProt Q5SQQ9 86-172, T142I)
VAX1 (Homo sapiens, UniProt Q5SQQ9 86-172, T142I), sequence (Q5SQQ9 86-172 T142I): as the sequence (Q5SQQ9 86-172) above, with T57I counted along it

VAX1 [11] = biological target: VAX1 (Homo sapiens, UniProt Q5SQQ9 86-172, K157R)
VAX1 (Homo sapiens, UniProt Q5SQQ9 86-172, K157R), sequence (Q5SQQ9 86-172 K157R): as the sequence (Q5SQQ9 86-172) above, with K72R counted along it

PROP1 [12] = biological target: PROP1 (Homo sapiens, UniProt O75360 56-141)
PROP1 (Homo sapiens, UniProt O75360 56-141), sequence (O75360 56-141): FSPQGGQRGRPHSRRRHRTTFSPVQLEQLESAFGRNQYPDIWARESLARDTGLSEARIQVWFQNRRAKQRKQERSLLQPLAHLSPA

PROP1 [13] = biological target: PROP1 (Homo sapiens, UniProt O75360 56-141, R99H)
PROP1 (Homo sapiens, UniProt O75360 56-141, R99H), sequence (O75360 56-141 R99H): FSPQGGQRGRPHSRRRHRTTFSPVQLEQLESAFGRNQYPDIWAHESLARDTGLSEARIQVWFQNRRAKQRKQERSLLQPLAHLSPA

PROP1 [14] = biological target: PROP1 (Homo sapiens, UniProt O75360 56-141, F88S)
PROP1 (Homo sapiens, UniProt O75360 56-141, F88S), sequence (O75360 56-141 F88S): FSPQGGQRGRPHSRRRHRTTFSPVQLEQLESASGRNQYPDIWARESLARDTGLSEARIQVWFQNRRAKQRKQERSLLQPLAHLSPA

ALX1 [15] = biological target: ALX1 (Homo sapiens, UniProt Q15699 118-204, L144V)
ALX1 (Homo sapiens, UniProt Q15699 118-204, L144V), sequence (Q15699 118-204 L144V): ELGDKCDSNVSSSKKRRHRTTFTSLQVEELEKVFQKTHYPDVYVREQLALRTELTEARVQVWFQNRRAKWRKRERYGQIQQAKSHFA

ALX1 [16] = biological target: ALX1 (Homo sapiens, UniProt Q15699 118-204, L144R)
ALX1 (Homo sapiens, UniProt Q15699 118-204, L144R), sequence (Q15699 118-204 L144R): as the sequence (Q15699 118-204 L144V) above, with V27R counted along it

ALX1 [17] = biological target: ALX1 (Homo sapiens, UniProt Q15699 118-204)
ALX1 (Homo sapiens, UniProt Q15699 118-204), sequence (Q15699 118-204): as the sequence (Q15699 118-204 L144V) above, with V27L counted along it

ALX3 [18] = biological target: ALX3 (Homo sapiens, UniProt O95076 139-225, N203Q)
ALX3 (Homo sapiens, UniProt O95076 139-225, N203Q), sequence (O95076 139-225 N203Q): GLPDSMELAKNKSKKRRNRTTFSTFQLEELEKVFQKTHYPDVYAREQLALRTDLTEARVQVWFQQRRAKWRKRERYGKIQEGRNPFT

ALX3 [19] = biological target: ALX3 (Homo sapiens, UniProt O95076 139-225)
ALX3 (Homo sapiens, UniProt O95076 139-225), sequence (O95076 139-225): as the sequence (O95076 139-225 N203Q) above, with Q65N counted along it

ALX3 [20] = biological target: ALX3 (Homo sapiens, UniProt O95076 139-225, L168Q)
ALX3 (Homo sapiens, UniProt O95076 139-225, L168Q), sequence (O95076 139-225 L168Q): as the sequence (O95076 139-225 N203Q) above, with L30Q, Q65N counted along it

ALX3 [21] = biological target: ALX3 (Homo sapiens, UniProt O95076 139-225, L168V)
ALX3 (Homo sapiens, UniProt O95076 139-225, L168V), sequence (O95076 139-225 L168V): as the sequence (O95076 139-225 N203Q) above, with L30V, Q65N counted along it

ALX3 [22] = biological target: ALX3 (Homo sapiens, UniProt O95076 139-225, N203S)
ALX3 (Homo sapiens, UniProt O95076 139-225, N203S), sequence (O95076 139-225 N203S): as the sequence (O95076 139-225 N203Q) above, with Q65S counted along it

CRX (Homo sapiens, UniProt O43186 26-111, E42D), sequence (O43186 26-111 E42D): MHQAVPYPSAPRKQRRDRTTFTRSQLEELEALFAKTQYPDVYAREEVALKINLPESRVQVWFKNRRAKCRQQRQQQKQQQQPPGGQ
CRX (Homo sapiens, UniProt O43186 26-111, R41L), sequence (O43186 26-111 R41L): as the sequence (O43186 26-111 E42D) above, with R16L, D17E counted along it
CRX (Homo sapiens, UniProt O43186 26-111), sequence (O43186 26-111): as the sequence (O43186 26-111 E42D) above, with D17E counted along it

Sequence: GGAGATTA
- binding signal (CRX [1]): 13.2 upbm affinity estimate (log intensity, higher = more binding, comparable within an allelic series)
- binding signal (CRX [2]): 13.2 upbm affinity estimate (log intensity, higher = more binding, comparable within an allelic series)
- binding signal (PITX2): 12.9 upbm affinity estimate (log intensity, higher = more binding, comparable within an allelic series)
- binding signal (CRX [3]): 13.1 upbm affinity estimate (log intensity, higher = more binding, comparable within an allelic series)

Sequence: CACGCTCC
- binding signal (CRX [1]): 8.3 upbm affinity estimate (log intensity, higher = more binding, comparable within an allelic series)
- binding signal (CRX [2]): 8.47 upbm affinity estimate (log intensity, higher = more binding, comparable within an allelic series)
- binding signal (HOXD13 [4]): 9.56 upbm affinity estimate (log intensity, higher = more binding, comparable within an allelic series)
- binding signal (HOXD13 [5]): 9.55 upbm affinity estimate (log intensity, higher = more binding, comparable within an allelic series)
- binding signal (HOXD13 [6]): 9.79 upbm affinity estimate (log intensity, higher = more binding, comparable within an allelic series)
- binding signal (CRX [3]): 8.41 upbm affinity estimate (log intensity, higher = more binding, comparable within an allelic series)

Sequence: CCCAGTCC
- binding signal (CRX [1]): 8.2 upbm affinity estimate (log intensity, higher = more binding, comparable within an allelic series)
- binding signal (CRX [2]): 8.28 upbm affinity estimate (log intensity, higher = more binding, comparable within an allelic series)
- binding signal (NKX2-6 [7]): 9.59 upbm affinity estimate (log intensity, higher = more binding, comparable within an allelic series)
- binding signal (VAX1 [8]): 7.25 upbm affinity estimate (log intensity, higher = more binding, comparable within an allelic series)
- binding signal (NKX2-6 [9]): 9.36 upbm affinity estimate (log intensity, higher = more binding, comparable within an allelic series)
- binding signal (VAX1 [10]): 7.27 upbm affinity estimate (log intensity, higher = more binding, comparable within an allelic series)
- binding signal (CRX [3]): 8.25 upbm affinity estimate (log intensity, higher = more binding, comparable within an allelic series)
- binding signal (VAX1 [11]): 7.03 upbm affinity estimate (log intensity, higher = more binding, comparable within an allelic series)

Sequence: GGCTTAAC
- binding signal (CRX [1]): 12.7 upbm affinity estimate (log intensity, higher = more binding, comparable within an allelic series)
- binding signal (CRX [2]): 12.6 upbm affinity estimate (log intensity, higher = more binding, comparable within an allelic series)
- binding signal (PITX2): 12.7 upbm affinity estimate (log intensity, higher = more binding, comparable within an allelic series)
- binding signal (CRX [3]): 12.1 upbm affinity estimate (log intensity, higher = more binding, comparable within an allelic series)

Sequence: AGGATTAT
- binding signal (CRX [1]): 13.4 upbm affinity estimate (log intensity, higher = more binding, comparable within an allelic series)
- binding signal (CRX [2]): 13.5 upbm affinity estimate (log intensity, higher = more binding, comparable within an allelic series)
- binding signal (PITX2): 13.2 upbm affinity estimate (log intensity, higher = more binding, comparable within an allelic series)
- binding signal (CRX [3]): 13.5 upbm affinity estimate (log intensity, higher = more binding, comparable within an allelic series)

Sequence: AGTAATCC
- binding signal (CRX [1]): 13.2 upbm affinity estimate (log intensity, higher = more binding, comparable within an allelic series)
- binding signal (CRX [2]): 13.1 upbm affinity estimate (log intensity, higher = more binding, comparable within an allelic series)
- binding signal (PITX2): 13.1 upbm affinity estimate (log intensity, higher = more binding, comparable within an allelic series)
- binding signal (CRX [3]): 13 upbm affinity estimate (log intensity, higher = more binding, comparable within an allelic series)

Sequence: CATAATCC
- binding signal (CRX [1]): 13.4 upbm affinity estimate (log intensity, higher = more binding, comparable within an allelic series)
- binding signal (CRX [2]): 13.4 upbm affinity estimate (log intensity, higher = more binding, comparable within an allelic series)
- binding signal (PITX2): 13.1 upbm affinity estimate (log intensity, higher = more binding, comparable within an allelic series)
- binding signal (PROP1 [12]): 8.29 upbm affinity estimate (log intensity, higher = more binding, comparable within an allelic series)
- binding signal (PROP1 [13]): 7.92 upbm affinity estimate (log intensity, higher = more binding, comparable within an allelic series)
- binding signal (PROP1 [14]): 7.15 upbm affinity estimate (log intensity, higher = more binding, comparable within an allelic series)
- binding signal (CRX [3]): 13.4 upbm affinity estimate (log intensity, higher = more binding, comparable within an allelic series)

Sequence: GCAAGGAC
- binding signal (CRX [1]): 8.57 upbm affinity estimate (log intensity, higher = more binding, comparable within an allelic series)
- binding signal (CRX [2]): 8.32 upbm affinity estimate (log intensity, higher = more binding, comparable within an allelic series)
- binding signal (ALX1 [15]): 6.53 upbm affinity estimate (log intensity, higher = more binding, comparable within an allelic series)
- binding signal (ALX1 [16]): 6.6 upbm affinity estimate (log intensity, higher = more binding, comparable within an allelic series)
- binding signal (CRX [3]): 8.3 upbm affinity estimate (log intensity, higher = more binding, comparable within an allelic series)
- binding signal (ALX1 [17]): 6.36 upbm affinity estimate (log intensity, higher = more binding, comparable within an allelic series)

Sequence: CTCCGCGC
- binding signal (CRX [1]): 8.47 upbm affinity estimate (log intensity, higher = more binding, comparable within an allelic series)
- binding signal (CRX [2]): 8.47 upbm affinity estimate (log intensity, higher = more binding, comparable within an allelic series)
- binding signal (ALX3 [18]): 7.75 upbm affinity estimate (log intensity, higher = more binding, comparable within an allelic series)
- binding signal (ALX3 [19]): 7.82 upbm affinity estimate (log intensity, higher = more binding, comparable within an allelic series)
- binding signal (ALX3 [20]): 7.71 upbm affinity estimate (log intensity, higher = more binding, comparable within an allelic series)
- binding signal (ALX3 [21]): 7.69 upbm affinity estimate (log intensity, higher = more binding, comparable within an allelic series)
- binding signal (CRX [3]): 8.43 upbm affinity estimate (log intensity, higher = more binding, comparable within an allelic series)
- binding signal (ALX3 [22]): 7.76 upbm affinity estimate (log intensity, higher = more binding, comparable within an allelic series)

Sequence: CGACTCGC
- binding signal (CRX [1]): 8.13 upbm affinity estimate (log intensity, higher = more binding, comparable within an allelic series)
- binding signal (CRX [2]): 8.24 upbm affinity estimate (log intensity, higher = more binding, comparable within an allelic series)
- binding signal (ALX3 [18]): 7.77 upbm affinity estimate (log intensity, higher = more binding, comparable within an allelic series)
- binding signal (ALX3 [19]): 7.61 upbm affinity estimate (log intensity, higher = more binding, comparable within an allelic series)
- binding signal (ALX3 [20]): 7.85 upbm affinity estimate (log intensity, higher = more binding, comparable within an allelic series)
- binding signal (ALX3 [21]): 7.71 upbm affinity estimate (log intensity, higher = more binding, comparable within an allelic series)
- binding signal (CRX [3]): 8.21 upbm affinity estimate (log intensity, higher = more binding, comparable within an allelic series)
- binding signal (ALX3 [22]): 7.81 upbm affinity estimate (log intensity, higher = more binding, comparable within an allelic series)

Sequence: GGATTACC
- binding signal (CRX [1]): 13.3 upbm affinity estimate (log intensity, higher = more binding, comparable within an allelic series)
- binding signal (CRX [2]): 13.3 upbm affinity estimate (log intensity, higher = more binding, comparable within an allelic series)
- binding signal (PITX2): 13.1 upbm affinity estimate (log intensity, higher = more binding, comparable within an allelic series)
- binding signal (CRX [3]): 13.3 upbm affinity estimate (log intensity, higher = more binding, comparable within an allelic series)

Sequence: CGTCTGTC
- binding signal (CRX [1]): 8.37 upbm affinity estimate (log intensity, higher = more binding, comparable within an allelic series)
- binding signal (CRX [2]): 8.33 upbm affinity estimate (log intensity, higher = more binding, comparable within an allelic series)
- binding signal (NKX2-6 [7]): 9.53 upbm affinity estimate (log intensity, higher = more binding, comparable within an allelic series)
- binding signal (NKX2-6 [9]): 9.5 upbm affinity estimate (log intensity, higher = more binding, comparable within an allelic series)
- binding signal (CRX [3]): 8.42 upbm affinity estimate (log intensity, higher = more binding, comparable within an allelic series)

From article PMC11006913
